15 compounds from PubChem BioAssay (EPA / NIEHS) can be followed below.

Assay [1] addresses human RAR-related Orphan Receptor gamma (RORg), RORC (gene 6097) (UniProt P51449). Nature of the assay: ATG_RORg_TRANS: Attagene TRANS-FACTORIAL HepG2 Assay for human RAR-related Orphan Receptor gamma (RORg) (AID 2283011; active = hit-call score of the fitted dose curve at least 0.9, where 1 is the maximum). In a few lines:
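Reporter transcripts from a transfected RORg-GAL4 chimera in HepG2 cells were quantified 24 h after dosing by RT-PCR, 6-FAM labelling, HpaI digestion and capillary electrophoresis; increases over DMSO baseline were fitted.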

For assay [2], the target named is human Thyroid Receptor alpha (THRa1), THRA (gene 7067) (UniProt P10827). Nature of the assay: ATG_THRa1_TRANS: Attagene TRANS-FACTORIAL HepG2 Assay for human Thyroid Receptor alpha (THRa1) (AID 2283014; active = hit-call score of the fitted dose curve at least 0.9, where 1 is the maximum). In a few lines:
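Transcripts from GAL4-UAS-driven reporters, measured after 24 h compound exposure by RT-PCR plus capillary electrophoresis of 6-FAM-labeled fragments, were fitted for gain of signal relative to DMSO. Cells: transiently transfected HepG2 expressing NR-Gal4 chimeras.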

For assay [3], the target named is human Vitamin D Receptor (VDR), VDR (gene 7421) (UniProt P11473). Nature of the assay: ATG_VDR_TRANS: Attagene TRANS-FACTORIAL HepG2 Assay for human Vitamin D Receptor (VDR) (AID 2283022; active = hit-call score of the fitted dose curve at least 0.9, where 1 is the maximum). Summed up:
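Transactivation by an exogenous VDR-Gal4 chimera in transiently transfected HepG2 cells was measured as reporter transcript level 24 hours after chemical treatment. RT-PCR products were analysed by capillary electrophoresis and fitted in the positive direction relative to DMSO.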

Read-out in assay [4]: Interleukin-1 alpha (IL1a), IL1A (gene 3552)
Nature of the assay: BSK_BE3C_IL1a: BioMAP Diversity Plus: BE3C Assay for Interleukin-1 alpha (IL1a) Biomarker Activity (AID 2283016). To be noted: primary human bronchial epithelial cells; actives raise or lower the signal. Summed up:
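Signal from IL-1a ELISA, taken 24 h after chemical dosing of human bronchial epithelial cells, is compared with DMSO as baseline using bidirectional curve fitting.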

Read-out in assay [5]: Monocyte Chemoattractant Protein-1 (MCP1), CCL2 (gene 6347)
Put plainly: BSK_3C_MCP1: BioMAP Diversity Plus: 3C Assay for Monocyte Chemoattractant Protein-1 (MCP1) Biomarker Activity (AID 2283017). The following applies: primary human endothelial cells (HUVEC); actives raise or lower the signal. In a few lines:
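MCP-1 was measured by ELISA 24 h after dosing in primary HUVEC 3C cultures and fitted in both directions relative to DMSO; cytotoxicity was checked by SRB total-protein staining in parallel wells.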

Read-out in assay [6]: Monocyte Chemoattractant Protein-1 (MCP1), CCL2 (gene 6347)
Nature of the assay: BSK_4H_MCP1: BioMAP Diversity Plus: 4H Assay for Monocyte Chemoattractant Protein-1 (MCP1) Biomarker Activity (AID 2283018). The following applies: primary human endothelial cells (HUVEC); actives raise or lower the signal. Summed up: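 Endothelial cells from umbilical vein were treated with test chemical, then after 24 h MCP-1 levels were quantified by ELISA; endpoint values came from bidirectional fitting with DMSO as baseline of activity.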

Read-out in assay [7]: Human Leukocyte Antigen - DR isotype (HLADR), HLA-DRA (gene 3122)
Put plainly: BSK_3C_HLADR: BioMAP Diversity Plus: 3C Assay for Human Leukocyte Antigen - DR isotype (HLADR) Biomarker Activity (AID 2283019).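 As to outcome: ELISA of cell-surface HLA-DR on HUVEC 24 h after dosing.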 The following applies: primary human endothelial cells (HUVEC); actives raise or lower the signal. In a few lines:
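Bidirectional fitting against DMSO was applied to the HLA-DR ELISA signal from human umbilical vein endothelial cells, 24 h post-dose. Cytotoxicity came from parallel SRB total-protein staining; 3C proliferation was counted by SRB at 48 h.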

Read-out in assay [8]: Interleukin-8 (IL8), CXCL8 (gene 3576)
Nature of the assay: BSK_3C_IL8: BioMAP Diversity Plus: 3C Assay for Interleukin-8 (IL8) Biomarker Activity (AID 2283020). To be noted: primary human endothelial cells (HUVEC); actives raise or lower the signal. Summed up: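 Endothelial primary cells of human umbilical vein origin are dosed with chemical; after 24 h the IL-8 biomarker is measured by ELISA, and concentration–response is fitted in both directions versus DMSO.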

Read-out in assay [9]: Monokine induced gamma interferon (MIG), CXCL9 (gene 4283)
Put plainly: BSK_3C_MIG: BioMAP Diversity Plus: 3C Assay for Monokine induced gamma interferon (MIG) Biomarker Activity (AID 2283021).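 As to AC50: MIG protein level measured by immunoassay in the treated endothelial cultures.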 To be noted: primary human endothelial cells (HUVEC); actives raise or lower the signal. Summed up:
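Endothelial primary cells (human umbilical vein) are dosed with test chemical in the 3C system. MIG levels are measured by ELISA at 24 h and fitted in both directions relative to DMSO.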

The nature of assay [10]: BSK_3C_SRB: Viability Assessment in the BioMAP Diversity Plus: 3C Assay (AID 2283023).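 Also: fitted both ways against DMSO so a hit may be signal rise or drop.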 To be noted: primary human endothelial cells (HUVEC). Summed up:
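Cytotoxicity readout in parallel HUVEC 3C cultures: after 24 h compound exposure, cells fixed with 10% TCA, stained with 0.1% SRB and read at 560 nm. Gain or loss relative to DMSO fitted.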

Read-out in assay [11]: Matrix Metallopeptidase 1 (MMP1), MMP1 (gene 4312)
Put plainly: BSK_BE3C_MMP1: BioMAP Diversity Plus: BE3C Assay for Matrix Metallopeptidase 1 (MMP1) Biomarker Activity (AID 2283024). The following applies: primary human bronchial epithelial cells; actives raise or lower the signal. In a few lines:
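MMP1 signal, measured by ELISA after a 24 h chemical exposure of human primary bronchial epithelial cells, is analysed with bidirectional fitting using DMSO as negative control.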

Assay [12] in a line: BSK_3C_Vis: BioMAP Diversity Plus: 3C Assay for Morphology Visualization (AID 2283025).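 Also: fitted both ways so gain or loss versus DMSO counts.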 To be noted: primary human endothelial cells (HUVEC). Summed up: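 Morphology read by light microscopy serves as a background control for the multiplexed 3C assay in human umbilical vein endothelial cells, taken 24 h after dosing, with DMSO as the negative control and bidirectional curve fitting.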

Read-out in assay [13]: Pselectin, SELP (gene 6403)
Put plainly: BSK_4H_Pselectin: BioMAP Diversity Plus: 4H Assay for Pselectin Biomarker Activity (AID 2283026). The following applies: primary human endothelial cells (HUVEC); actives raise or lower the signal. In a few lines:
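Endothelial primary cells (human umbilical vein) are dosed, incubated 24 h, and assayed for surface P-selectin by ELISA; responses in either direction are fitted relative to the DMSO negative control.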

Assay [14] is described as follows: BSK_4H_SRB: Viability Assessment in the BioMAP Diversity Plus: 4H Assay (AID 2283027).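 Also: cells exposed to compound for 24 h before staining.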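 As to AC50: curves fitted both ways versus DMSO so AC50 may be loss or gain.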 To be noted: primary human endothelial cells (HUVEC). In a few lines: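 HUVEC, 24 h post-dose; 10% TCA fix, 0.1% SRB stain, A560 nm. Total protein = overt cytotoxicity, parallel to biomarker read. Bidirectional fit vs DMSO baseline.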
Assay [15] is described as follows: BSK_BE3C_SRB: Viability Assessment in the BioMAP Diversity Plus: BE3C Assay (AID 2283028). To be noted: primary human bronchial epithelial cells. Summed up:
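Cytotoxicity read-out: SRB (0.1%) staining of TCA-fixed (10%) human lung bronchial epithelial cells, absorbance 560 nm, 24 h post-dosing. Curves fitted both directions relative to DMSO.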

Read-out in assay [16]: Thrombomodulin, THBD (gene 7056)
Put plainly: BSK_3C_Thrombomodulin: BioMAP Diversity Plus: 3C Assay for Thrombomodulin Biomarker Activity (AID 2283029). To be noted: primary human endothelial cells (HUVEC); actives raise or lower the signal. In a few lines:
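Endothelial cells from umbilical vein are dosed with test chemical and incubated 24 h. Thrombomodulin is then quantified by ELISA, with DMSO serving as negative control and activity baseline.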

In assay [17] the target is human Retinoid X Receptor beta (RXRb), RXRB (gene 6257) (UniProt P28702). Nature of the assay: ATG_RXRb_TRANS: Attagene TRANS-FACTORIAL HepG2 Assay for human Retinoid X Receptor beta (RXRb) (AID 2283013; active = hit-call score of the fitted dose curve at least 0.9, where 1 is the maximum). In a few lines:
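Chimeric receptor-Gal4 activity was assessed in transiently transfected human HepG2 cells after 24 h exposure. Transcripts from GAL4-UAS reporters were quantified by fluorescent RT-PCR and capillary electrophoresis, with DMSO as negative control and baseline.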

The target in assay [18] is Retinoic acid receptor RXR-alpha (Homo sapiens) (UniProt P19793). Put plainly: ATG_RXRa_TRANS: Attagene TRANS-FACTORIAL HepG2 Assay for human Retinoid X Receptor alpha (RXRa) (AID 2283012; active = hit-call score of the fitted dose curve at least 0.9, where 1 is the maximum). In a few lines: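 Measures exogenous chimeric NR-GAL4 activity in transfected HepG2 liver cells after 24 h of dosing. Induced reporter mRNA was detected by RT-PCR with capillary electrophoresis, and gain of signal was analysed against DMSO.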
Chain of Retinoic acid receptor RXR-alpha (Homo sapiens) (P19793 whole entry, looked up, the tested form may be a part): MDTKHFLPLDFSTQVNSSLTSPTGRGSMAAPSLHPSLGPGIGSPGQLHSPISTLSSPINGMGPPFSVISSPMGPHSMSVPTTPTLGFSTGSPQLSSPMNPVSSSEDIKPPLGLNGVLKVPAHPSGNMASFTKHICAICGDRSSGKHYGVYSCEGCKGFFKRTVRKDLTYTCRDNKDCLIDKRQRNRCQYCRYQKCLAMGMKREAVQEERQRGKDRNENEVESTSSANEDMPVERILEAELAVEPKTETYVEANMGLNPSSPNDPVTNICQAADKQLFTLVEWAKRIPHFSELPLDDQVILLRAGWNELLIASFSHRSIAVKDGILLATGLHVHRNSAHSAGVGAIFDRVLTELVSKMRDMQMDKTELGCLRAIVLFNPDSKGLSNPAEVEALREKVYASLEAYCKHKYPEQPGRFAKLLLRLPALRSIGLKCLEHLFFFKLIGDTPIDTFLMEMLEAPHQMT

Read-out in assay [19]: E-selectin (Homo sapiens) (UniProt P16581)
Put plainly: BSK_3C_Eselectin: BioMAP Diversity Plus: 3C Assay for Eselectin Biomarker Activity (AID 2283015). The following applies: primary human endothelial cells (HUVEC); actives raise or lower the signal. In a few lines: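 E-selectin ELISA readout, fitted bidirectionally relative to DMSO, taken 24 h post-dosing in HUVEC cultures of the 3C system. Overt cytotoxicity tracked with sulforhodamine B staining of parallel wells.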

Molecules are shown by their SMILES. “And” between values parts separate entries of the source, which are not always exact repeats. Identical values can stand only once. Inconclusive results are not listed. Some structures have more than one record in an assay (separate samples or runs), and their calls can disagree. The source made the active and inactive calls. The calls were made as follows, unless noted: active = hit-call score of the fitted dose curve at least 0.9, where 1 is the maximum; inactive = score below 0.9.

Chain of human Retinoid X Receptor beta (RXRb), RXRB (gene 6257) (P28702 whole entry, looked up, the tested form may be a part): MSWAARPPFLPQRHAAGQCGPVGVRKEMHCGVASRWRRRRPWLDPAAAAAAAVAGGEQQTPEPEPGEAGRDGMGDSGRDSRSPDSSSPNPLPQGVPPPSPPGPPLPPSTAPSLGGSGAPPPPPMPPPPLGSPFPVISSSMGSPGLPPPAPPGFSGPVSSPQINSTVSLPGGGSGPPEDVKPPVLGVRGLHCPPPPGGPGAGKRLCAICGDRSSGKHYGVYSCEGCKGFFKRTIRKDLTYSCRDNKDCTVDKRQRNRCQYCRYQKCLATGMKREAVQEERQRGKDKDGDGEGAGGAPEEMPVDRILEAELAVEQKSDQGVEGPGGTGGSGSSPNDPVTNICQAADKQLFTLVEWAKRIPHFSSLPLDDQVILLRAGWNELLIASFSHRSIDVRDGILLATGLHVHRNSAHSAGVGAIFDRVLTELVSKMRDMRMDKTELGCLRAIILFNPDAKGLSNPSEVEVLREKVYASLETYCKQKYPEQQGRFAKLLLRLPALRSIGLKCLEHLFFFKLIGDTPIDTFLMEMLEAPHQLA
Chain of human Vitamin D Receptor (VDR), VDR (gene 7421) (P11473 whole entry, looked up, the tested form may be a part): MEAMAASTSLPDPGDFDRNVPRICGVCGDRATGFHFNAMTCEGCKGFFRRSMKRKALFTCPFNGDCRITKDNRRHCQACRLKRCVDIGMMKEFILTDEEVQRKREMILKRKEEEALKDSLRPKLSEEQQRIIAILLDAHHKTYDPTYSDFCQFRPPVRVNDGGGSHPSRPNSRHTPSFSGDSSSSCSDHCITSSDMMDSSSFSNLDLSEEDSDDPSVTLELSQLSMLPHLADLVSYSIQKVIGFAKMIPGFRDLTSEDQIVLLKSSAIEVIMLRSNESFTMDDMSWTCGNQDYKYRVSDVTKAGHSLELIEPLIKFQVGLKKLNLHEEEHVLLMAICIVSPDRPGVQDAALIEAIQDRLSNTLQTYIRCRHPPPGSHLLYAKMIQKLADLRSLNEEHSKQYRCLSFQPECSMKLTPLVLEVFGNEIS
Chain of human RAR-related Orphan Receptor gamma (RORg), RORC (gene 6097) (P51449 whole entry, looked up, the tested form may be a part): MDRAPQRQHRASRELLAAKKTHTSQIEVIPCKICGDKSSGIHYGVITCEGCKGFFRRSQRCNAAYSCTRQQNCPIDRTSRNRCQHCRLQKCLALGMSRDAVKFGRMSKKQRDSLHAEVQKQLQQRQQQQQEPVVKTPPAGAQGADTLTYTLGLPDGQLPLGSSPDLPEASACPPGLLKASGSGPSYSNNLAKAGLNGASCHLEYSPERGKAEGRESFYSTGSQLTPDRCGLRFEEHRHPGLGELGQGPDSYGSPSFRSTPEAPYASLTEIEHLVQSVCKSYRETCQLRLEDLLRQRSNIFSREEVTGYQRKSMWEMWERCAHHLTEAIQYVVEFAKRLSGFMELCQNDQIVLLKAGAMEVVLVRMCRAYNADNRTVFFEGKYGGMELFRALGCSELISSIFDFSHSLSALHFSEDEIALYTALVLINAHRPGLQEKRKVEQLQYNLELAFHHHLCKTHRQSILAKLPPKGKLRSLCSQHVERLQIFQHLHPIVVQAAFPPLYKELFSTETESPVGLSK
Chain of human Thyroid Receptor alpha (THRa1), THRA (gene 7067) (P10827 whole entry, looked up, the tested form may be a part): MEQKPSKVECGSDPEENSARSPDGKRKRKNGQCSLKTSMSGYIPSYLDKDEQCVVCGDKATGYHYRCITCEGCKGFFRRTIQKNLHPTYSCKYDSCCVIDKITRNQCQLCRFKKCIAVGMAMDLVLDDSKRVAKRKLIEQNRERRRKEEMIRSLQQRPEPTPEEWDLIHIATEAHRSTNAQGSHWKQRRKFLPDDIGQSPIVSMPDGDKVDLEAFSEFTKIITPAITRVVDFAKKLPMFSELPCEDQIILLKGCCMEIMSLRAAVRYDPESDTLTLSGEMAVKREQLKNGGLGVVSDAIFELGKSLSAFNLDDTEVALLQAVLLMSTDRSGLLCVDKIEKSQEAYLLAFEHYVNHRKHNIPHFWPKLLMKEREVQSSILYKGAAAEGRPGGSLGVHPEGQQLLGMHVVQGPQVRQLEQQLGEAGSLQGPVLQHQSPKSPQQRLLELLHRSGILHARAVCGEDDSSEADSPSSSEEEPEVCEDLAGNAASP
Chain of E-selectin (Homo sapiens) (P16581 whole entry, looked up): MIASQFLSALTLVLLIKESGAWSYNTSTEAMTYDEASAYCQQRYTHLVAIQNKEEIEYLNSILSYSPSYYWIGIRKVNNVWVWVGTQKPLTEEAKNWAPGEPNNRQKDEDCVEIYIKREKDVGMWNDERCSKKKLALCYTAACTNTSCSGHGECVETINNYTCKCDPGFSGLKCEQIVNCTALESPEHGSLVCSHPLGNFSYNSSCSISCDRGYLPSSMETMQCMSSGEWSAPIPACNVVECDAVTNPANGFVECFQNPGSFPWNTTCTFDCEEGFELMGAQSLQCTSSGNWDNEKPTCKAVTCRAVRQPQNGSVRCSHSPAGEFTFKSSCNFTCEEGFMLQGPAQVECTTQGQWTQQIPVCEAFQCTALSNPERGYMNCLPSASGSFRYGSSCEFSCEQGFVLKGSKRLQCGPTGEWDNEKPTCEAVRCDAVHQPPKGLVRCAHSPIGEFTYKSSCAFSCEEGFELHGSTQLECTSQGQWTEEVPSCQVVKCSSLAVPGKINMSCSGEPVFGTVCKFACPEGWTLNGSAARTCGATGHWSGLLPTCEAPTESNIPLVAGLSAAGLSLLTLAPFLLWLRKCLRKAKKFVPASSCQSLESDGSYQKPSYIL

On to `[Cl][Sc]([Cl])[Cl]`, for which the call in assay [1], in assay [2] and in [3] was inactive.
For the compound `CN1CCN(C)CC1`, the call in assay [1], in assay [2] and in [3] was inactive.
For the compound `CC1(C)CC(O)CC(C)(C)N1[O]`, the outcome in assay [1], in [4], in [5], in assay [6], in assay [7] and in assay [8] was inactive. Also, the outcome in assay [9], in [3], in assay [10], in [11], in [12] and in assay [13] was inactive. Moreover, the outcome in assay [14], in [15] and in assay [16] was inactive.
Turning to `COC(=O)c1ccccc1C`, the compound was called inactive in [1] and in [2].
In the case of `CCCCCCCCCCCC(=O)N(C)CC(=O)O`, the result in assay [1], in assay [4], in assay [5], in assay [6], in assay [7] and in assay [8] was inactive. Moreover, the outcome in [9], in [3], in assay [10], in assay [13], in assay [14] and in [15] was inactive. Further, the result in assay [16] was inactive. In addition, the concentration at half-maximal activity (AC50) was 8.01 µM (active) and 15.5 µM (active) in assay [11]; 1.89 µM (active) in assay [13].
As for `Nc1ccnc(=O)[nH]1`, the compound was called inactive in assay [1], in assay [17] and in assay [3].
Turning to `CC12CCC(CC1)C(C)(C)O2`, the outcome in [1] and in [17] was inactive.
As to `CC1=C(O)C(=O)C(C)O1` (stereo not given), the compound was called inactive in [1] and in assay [17].
Take `CC(C)C(=O)OCCOc1ccccc1`: the outcome in [1] and in assay [3] was inactive.
Regarding `C=CC(=O)OCCCCCCOC(=O)C=C`, the outcome in [18], in [17], in assay [2], in assay [3], in assay [11] and in assay [15] was inactive. Moreover, in [16], the result was inactive. The AC50 in [19] is 6.59 µM (active); in assay [4], 10 µM (active); in assay [5] it was 20 µM (active); in [6], 9.96 µM (active); in assay [7], 4.69 µM (active); in assay [8], 12.3 µM (active). Moreover, the half-maximal activity concentration (AC50) was 20 µM (active) in assay [9]; 20 µM (active) in assay [10]; 12.9 µM (active) in assay [12]; 10.3 µM (active) in [13]; 20 µM (active) in assay [14].
For `Cn1ccnc1`, the call in [18], in assay [17], in assay [2] and in assay [3] was inactive.
For `c1ccc(-c2nc3ccccc3[nH]2)cc1`, the compound was called inactive in assay [18], in assay [17] and in assay [2].
On to `CCCCCCCC(=O)OCC`, for which the compound was classed as inactive in assay [18] and in [17].
In the case of `CC(C)c1ccc(O)c(C(C)C)c1`, the concentration at half-maximal activity (AC50) in assay [18] is 54.6 µM (active); in assay [17] it was 9.23 µM (active).
Turning to `CC(=O)OCC=C(C)C`, the outcome in assay [18], in assay [17], in assay [2] and in assay [3] was inactive.
